Data on 60 molecules can be found in PubChem BioAssay AID1851 (National Center for Advancing Translational Sciences (NCATS), 2009).

Where “and” joins values, the source holds several entries; their conditions need not be identical. Equal values may be shown once. The whole screen tested about 16,000 compounds, of which about 2,600 (16%) were called active. Roughly 20% stayed inconclusive and do not appear here. Calls follow the shape of the dose curve; as a rule, active = well fitted curve in the direction sought with a large enough effect; inconclusive = small, poorly fitted or top-dose-only effect, or effect the other way; inactive = no such curve, though single readings can be large or run the other way. Not all results are given here. Peptide text beside a SMILES is read from it. * marks the point of attachment. Cbz = O=C(OCc1ccccc1)*
% is scaled to controls: 0 for no effect and ±100 for the full control effect.

The target in this test is Cytochrome P450 2D6 (Homo sapiens) (UniProt P10635). As to the kind of experiment: Cytochrome panel assay with activity outcomes. The note with it: recombinant CYP, pro-luciferin dealkylation, luminescence, p450-cyp2d6; series mostly up to 57.1 µM.
Cytochrome P450 2D6 (Homo sapiens), sequence (P10635 whole entry, looked up): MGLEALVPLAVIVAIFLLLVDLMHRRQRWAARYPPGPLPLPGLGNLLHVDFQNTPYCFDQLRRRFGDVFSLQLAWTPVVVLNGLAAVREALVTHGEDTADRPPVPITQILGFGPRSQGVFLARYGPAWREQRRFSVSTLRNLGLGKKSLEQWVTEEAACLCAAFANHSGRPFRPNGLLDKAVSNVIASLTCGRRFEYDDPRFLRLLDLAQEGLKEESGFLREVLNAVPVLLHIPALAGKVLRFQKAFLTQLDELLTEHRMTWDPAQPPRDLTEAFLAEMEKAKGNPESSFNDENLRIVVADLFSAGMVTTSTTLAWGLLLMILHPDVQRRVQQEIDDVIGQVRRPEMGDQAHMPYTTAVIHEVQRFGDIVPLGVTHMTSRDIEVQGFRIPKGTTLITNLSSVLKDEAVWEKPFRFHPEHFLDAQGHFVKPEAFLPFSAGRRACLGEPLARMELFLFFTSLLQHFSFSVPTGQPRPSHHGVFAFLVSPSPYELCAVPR
For `COc1cccc(C(=O)NCCN2CCOCC2)c1`, the AC50 entry was “inactive”.

With `c1ccc2c(CSCc3cccc4ccccc34)cccc2c1`, the activity, negative = inhibition was 9.11% [at 11.4 µM] (inactive). As to `Cc1cc2[nH]c(=O)c3ccccc3n2n1`, the AC50 result is “inactive”. On the same count and under the same terms, next, `CN1CCN(C2=Cc3ccccc3Oc3ccc(Cl)cc32)CC1`: 0.0398 µM (active); `CC(=O)O[C@]1(C(C)=O)CC[C@@H]2[C@@H]3C=C(C)C4=CC(=O)CC[C@@]4(C)[C@H]3CC[C@]21C`: “inactive”; `CCCCCCCCCCCCCCCC(=O)C(F)(F)F`: “inactive”. Same read-out and setting: for `N#Cc1cccc(-c2nccc(NCc3cccs3)n2)c1` the value was 20 µM (active); for `CN(C)c1oc(-c2ccccc2)nc1C#N`, “inactive”. As to `C#CCCCO/N=C1/C[C@@H](O)[C@@H](O)[C@@H]2[C@@H]3C(=O)N(CCC(=O)OCC)C(=O)[C@H]3CC[C@@H]12`, the activity, negative = inhibition was -5.32% [at 11.4 µM] (inactive).

Regarding `CC(C)=NO[C@@H](C)c1cn([C@@H]2COC[C@@H]2O)nn1`, the activity, negative = inhibition was 14.3% [at 11.4 µM] (inactive). On to `COc1ccc(OC)c2[nH]c(=O)c(CCNC(=O)c3ccc(S(=O)(=O)N(C)C)cc3)cc12`, for which the AC50 result was “inactive”. For the molecule `CSc1nc2n(n1)C(c1cccc(F)c1)C(C(=O)Nc1ccc(C)cc1C)=C(C)N2` (stereo not given), the AC50 entry is “inactive”. On the same count and under the same terms, for `COc1ccc(O[C@H]2C=C[C@@H](c3ccccc3)O[C@H]2COC(=O)CC/C(C)=N/O[C@@H]2O[C@H](COC(C)=O)[C@H](OC(C)=O)[C@H](OC(C)=O)[C@H]2OC(C)=O)cc1` the value was 3.16 µM (active). As for `O=C1N=C(N2CCOCC2)S/C1=C/c1cccs1`, the AC50 entry was “inactive”. In the case of `O=C(NCCc1ccccc1)C(=O)NN=C1CCCC1`, the AC50 result was “inactive”.

Consider `COC(=O)c1cc2n(n1)CCN(Cc1ccccc1F)C2=O`, for which the AC50 entry is “inactive”. Still for that read-out and setting: next, `Cc1nc(SCC(=O)Nc2ccc3c(c2)OCCO3)c2oc3ccccc3c2n1`: “inactive”; `Cn1cccc1C(=O)N1CCC2(CCN(Cc3nccs3)CC2)CC1`: “inactive”. Same read-out and setting: for `COc1ccc(-n2c(=O)c(-c3ccc(F)cc3)nc3cnc(OC)nc32)cc1` the value was “inactive”; for `c1ccc(Cn2c(CN3CCCC3)nc3ccccc32)cc1`, 8.91 µM (active); for `COc1ccccc1N1CCN(CCCCNS(=O)(=O)c2cccc3c(N(C)C)cccc23)CC1`, 15.8 µM (active). Take `COc1cccc(/C(O)=C2/C(=O)C(=O)N(c3cc(C)on3)C2c2cccs2)c1` (stereo not given): the AC50 result was “inactive”.

For `O=C(O)c1ccccc1Nc1ccccc1`, the AC50 entry was “inactive”.

As for `COc1ccc(Cn2c(SCc3ccccc3C)nc3cc(OC)c(OC)cc3c2=N)cc1`, the AC50 is 1.26 µM (active). The same measure, in the same setting: next, `CN1CCC2(CC1)CCN(C(=O)c1cc(C(F)(F)F)cc(C(F)(F)F)c1)CC2`: “inactive”; `CC(C)(C)N(NC(=O)Nc1ccc(Cl)c(Cl)c1)C(=O)c1ccccc1`: 28.2 µM (active); `COc1ccc2c(c1OC)C(=O)O[C@@H]2[C@H]1c2c(cc3c(c2OC)OCO3)CCN1C`: “inactive”. `C[C@H]1O[C@@H](CC(=O)O)Cc2c1c(O)c1c(O)cc(-c3cc(=O)c4c(=O)c5c(c(=O)c=4c3=O)C[C@H](CC(=O)O)O[C@@H]5C)c(O)c1c2O`: the activity, negative = inhibition was -3.88% [at 11.4 µM] (inactive). Regarding `CCCC[S@@](=N)(=O)CC[C@@H](N)C(=O)O`, the AC50 entry is “inactive”. The same measure, in the same setting: next, `OC[C@@H]1O[C@@H](n2cnc3cncnc32)[C@@H](O)[C@H]1O`: “inactive”; `Cc1ccc(OCC(=O)Nc2ccc(S(=O)(=O)Nc3onc(C)c3C)cc2)cc1`: “inactive”. The same measure, in the same setting: next, `N#Cc1cccc(NC(=O)N2CCC3(CC2)CCN(C(=O)c2cccc(F)c2)CC3)c1`: “inactive”. Still for that read-out and setting: next, `CC12CCC(C(=O)Nc3ccccc3Br)(C/C1=N\O)C2(C)C` (stereo not given): “inactive”. Turning to `CO[C@@H]1COC(=O)C/C=C\[C@H](C)[C@@H](NS(=O)(=O)c2ccc(C)cc2)COC(=O)C/C=C\[C@@H]1C`, the activity, negative = inhibition was 1.88% [at 11.4 µM] (inactive) and 8.18% [at 11.4 µM] (inactive). Consider `CCOC(=S)NC(=O)c1sc2ccccc2c1Cl`, for which the AC50 entry is “inactive”. On the same count and under the same terms, for `CC(=O)NS(=O)(=O)c1ccc(NC(=S)NC(=O)c2ccco2)cc1` the value was “inactive”. With `COc1ccccc1-c1ccc2ncnc(NCc3cccnc3)c2c1`, the AC50 was 7.94 µM (active). In the case of `Cn1cc(-c2nc3cnc(Oc4ccccc4)nc3n(Cc3cccs3)c2=O)c2ccccc21`, the AC50 entry is “inactive”. For `CCOC(=O)CN1C(=O)Nc2ccc(Br)cc2C1c1ccccc1` (stereo not given), the AC50 result is “inactive”.

As to `CN1Cc2c(C(=O)OC(C)(C)C)ncn2-c2ccsc2C1=O`, the AC50 result is “inactive”. Still for that read-out and setting: next, `COc1ccccc1-c1nc(NC2CC2)c2ccccc2n1`: 20 µM (active). Take `COc1ccc(NC(=O)/C(=C\c2cc(OC)c(OC)cc2[N+](=O)[O-])NC(=O)c2ccccc2)cc1`: the AC50 result is “inactive”. Same read-out and setting: for `O=S(=O)(c1cccc(-c2nnc(-c3ccc(Br)cc3)o2)c1)N1CCCCCC1` the value was “inactive”.

Take `Cc1ccccc1-c1ccc2ncnc(NCc3cccs3)c2c1`: the AC50 was 10 µM (active). Still for that read-out and setting: for `COc1ncc2nc(-c3cccs3)c(=O)n(-c3ccccc3)c2n1` the value was “inactive”. In the case of `C[C@]1(OC(=O)/C=C\c2ccccc2)C[C@@H](O)[C@@]2(O)C=CO[C@@H](O[C@H]3O[C@@H](CO)[C@@H](O)[C@@H](O)[C@@H]3O)[C@H]21`, the AC50 entry was “inactive”. As to `CC(C)[C@H](NC(=O)OCc1ccccc1)C(=O)N[C@H](C=O)Cc1ccccc1` (Cbz-Val-Phe-aldehyde), the AC50 entry was “inactive”. Regarding `COc1ccc(NC(=O)N2CCC3(CC2)CCN(C(=O)c2csnn2)CC3)cc1`, the AC50 result was “inactive”. Still for that read-out and setting: for `CCn1c(SCc2ccc(C(=O)Nc3nccs3)cc2)nnc1-c1ccc(NC(C)=O)cc1` the value was “inactive”. Take `O=C(CSc1nc2ccccc2c(=O)n1Cc1ccccc1)NCc1ccco1`: the AC50 result is “inactive”. Turning to `COCCNc1cc(-c2ccccc2C(F)(F)F)ncn1`, the AC50 entry is “inactive”.

In the case of `Cn1c(=O)c2[nH]c(CCCCC(=O)O)nc2n(C)c1=O`, the activity, negative = inhibition was -13.7% [at 11.4 µM] (inactive).

For `Clc1cccc(Cl)c1CSc1nnc(/C=C/c2ccccc2)o1`, the AC50 was 28.2 µM (active). With `CCCn1c(CC)nc([N+](=O)[O-])c1S(=O)(=O)c1ccccc1`, the AC50 result is “inactive”. Still for that read-out and setting: for `Cc1ccccc1NC(=O)Cn1cnc2c1c(=O)n(C)c(=O)n2C` the value was “inactive”; for `C/C(=C\c1ccco1)C1C(C#N)=C(N)Oc2n[nH]c(-c3ccccc3)c21` (stereo not given), 31.6 µM (active). Consider `C=CCNC(=S)N/N=C/c1ccc(OCc2ccccc2)cc1`, for which the AC50 entry was “inactive”. Still for that read-out and setting: next, `O=c1c(-c2cccc(F)c2)nc2cncnc2n1C1CC1`: “inactive”; `O=C(Nc1nnc(-c2ccc(Cl)cc2)o1)Nc1ccccc1Cl`: “inactive”. On to `CSc1nc(N)nc(SCC(=O)Nc2ccc(Cl)cc2)c1C#N`, for which the AC50 is 2.24 µM (active).
